Records with an inconclusive call do not appear. Activity calls are given as the source filed them. Calls come from the whole dose curve; as a rule, active = well fitted curve in the direction sought with a large enough effect; inconclusive = small, poorly fitted or top-dose-only effect, or another doubt; inactive = no such curve, though single readings can be large; an effect the other way counts as inactive or inconclusive.
System: not listed separately
Experiment: Primary redox qHTS assay for identification of artifact compounds. (AID 1845223);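 note: 0% = DMSO and 100% = reference compound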
Details: Amplex Red/HRP redox cycling with DTT, fluorescence; series mostly up to 53.8 µM
Outline: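 Redox-cycling detection via DTT (250 uM final) oxidation coupled to Amplex Red (25 uM)/HRP (250 mU/mL) in HBSS. 15 min preincubation plus 30 min after DTT, room temperature. Ex/Em 525/598 nm; 4-parameter Hill fit against DMSO and 10 uM DA3003.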

SMILES | outcome | redox activity (% of DA3003)
Cc1cn(C[C@H](N)C(=O)O)c(=O)n(Cc2cc(-c3ccccc3)sc2C(=O)O)c1=O | inactive | –
CCC(C)(OC(C)=O)C(=O)O[C@H]1[C@H](OC(C)=O)C[C@@H]2[C@@](C)([C@@H]3C[C@H]4C=CO[C@H]4O3)[C@H](C)C[C@H](OC(C)=O)[C@@]2(COC(C)=O)[C@@]12CO2 (some centres undefined) | inactive | –
CC1C/C=C/C(O)C(O)CC/C=C/c2cc(O)cc(O)c2C(=O)O1 (centres undefined) | inactive | –
CC(C)(O)[C@H]1O[C@H]2CC[C@@]3(C)[C@@](O)(CC[C@H]4Cc5c([nH]c6ccccc56)[C@@]43C)C2=CC1=O | inactive | –
CCCCCCn1c(=O)c(C(=O)Nc2ccc(C(=O)OCCC)cc2)c(O)c2ccccc21 | – | -1.37% [at 11.5 µM] (inactive)
CN1CCCC1CCOC(c1cc2nccc(C(=O)O)c2[nH]1)c1ccccc1Cl (centres undefined) | inactive | –
C[C@@H]1C(=O)O[C@H]2[C@H](O)[C@@]34[C@@H]5OC(=O)[C@@]3(O[C@@H]3OC(=O)[C@@H](O)[C@@]34[C@H](C(C)(C)C)[C@H]5O)[C@@]12O | inactive | –
COC1C(O)C(C)OC(OC2C(CO)O[C@@H](O[C@@H]3CC4CCC5C(CC[C@]6(C)[C@@H](C7=CC(=O)OC7)CC[C@]56O)[C@@]4(C)[C@H](O)C3)C(O)C2O)C1O (some centres undefined) | inactive | –
CN(C(=O)Cc1ccccc1)C(CN1CCCC1)c1ccccc1 (centres undefined) | inactive | –
CN1[C@@H]2CC[C@H]1CC(OC(=O)C1C=Nc3ccccc31)C2 (some centres undefined) | inactive | –
C=C(CO)C(=O)O[C@H]1C/C(C)=C/CC/C(CO)=C/[C@H]2OC(=O)C(=C)[C@H]12 | inactive | –
CCCN1CCO[C@H]2c3cc(O)ccc3OC[C@@H]21 | inactive | –
C[C@]12CC[C@H]3[C@@H]([C@H](O)CC4=CC(=O)CC[C@@]43C)[C@@H]1CC[C@@H]2O | inactive | –
COc1cc2c(cc1OC)[C@@]13CCN4CC5=CCO[C@H]6CC(=O)N2[C@H]1[C@H]6[C@H]5C[C@H]43 | inactive | –
CN1C(=O)N(c2ccc(C#N)c(C(F)(F)F)c2)C(=O)[C@]1(CO)c1ccccc1 | inactive | –
C/C=C(\C)C(=O)OC1CC2C(C)(C)OC(=O)CC(OC(C)=O)C2(C)C2CC(OC(=O)C(C)C)C3(C)C(c4ccoc4)CC4OC43C12C (centres undefined) | inactive | –
CC[C@H]1CN2CC[C@H]1C[C@H]2[C@H](O)c1ccnc2ccc(OC)cc12 | inactive | –
C=C1[C@@H]2CC[C@@]3(C)[C@H](c4ccoc4)OC(=O)C[C@]13O[C@H]1CC(=O)C(C)(C)[C@H](C(OC(C)=O)C(=O)OC)[C@]12C (some centres undefined) | inactive | –
O=C(N1CCOCC1)N1CCN(c2ccc(Cl)cc2)CC1 | inactive | –
C/C=C(\C)C(=O)OC1CC2C(CC=C3CC(OC4CC(OC)C(OC5CC(OC)C(OC6OC(C)C(OC7OC(CO)C(O)C(O)C7O)C(OC)C6O)C(C)O5)C(C)O4)CCC32C)C2(O)CCC(C(C)=O)C12C (centres undefined) | – | 4.57% [at 11.5 µM] (inactive)
C=C[C@H]1CN2CC[C@H]1C[C@@H]2[C@@H](O)c1ccnc2ccccc12 | inactive | –
Cc1cccc(NC(=O)N[C@@H]2N=C(c3ccccc3)c3ccccc3N(C)C2=O)c1 | inactive | –
COc1c(C(C)C)cc2c(c1O)[C@@]1(C(=O)O)CCCC(C)(C)C1CC2 (some centres undefined) | inactive | –
CC1=C2C[C@H]3[C@@H](CC=C4C[C@@H](O)CC[C@@]43C)[C@@H]2CC[C@]12O[C@@H]1C[C@H](C)CN[C@H]1[C@H]2C | inactive | –
C/C=C(\C)C(=O)O[C@H]1[C@H](OC(C)=O)[C@]2(CO)[C@H](O)[C@H](O)[C@]3(C)C(=CCC4[C@@]5(C)CC[C@H](O[C@@H]6O[C@H](C(=O)O)[C@@H](O)[C@H](O[C@@H]7OC[C@H](O)[C@H](O[C@@H]8OC[C@H](O)[C@H](O)[C@H]8O)[C@H]7O)[C@H]6O[C@@H]6O[C@H](CO)[C@@H](O)[C@H](O)[C@H]6O)C(C)(C)C5CC[C@]43C)[C@@H]2CC1(C)C (some centres undefined) | – | 9.29% [at 11.5 µM] (inactive)
CC1=CC2/C=C(\C)CCC(O)C3OC(C)(C)OC3CC(=O)OC23C(=O)NC(CC(C)C)C3C1C (centres undefined) | inactive | –

Target: Cytochrome P450 2D6 (Homo sapiens) (UniProt P10635)
Sequence (P10635 whole entry, looked up): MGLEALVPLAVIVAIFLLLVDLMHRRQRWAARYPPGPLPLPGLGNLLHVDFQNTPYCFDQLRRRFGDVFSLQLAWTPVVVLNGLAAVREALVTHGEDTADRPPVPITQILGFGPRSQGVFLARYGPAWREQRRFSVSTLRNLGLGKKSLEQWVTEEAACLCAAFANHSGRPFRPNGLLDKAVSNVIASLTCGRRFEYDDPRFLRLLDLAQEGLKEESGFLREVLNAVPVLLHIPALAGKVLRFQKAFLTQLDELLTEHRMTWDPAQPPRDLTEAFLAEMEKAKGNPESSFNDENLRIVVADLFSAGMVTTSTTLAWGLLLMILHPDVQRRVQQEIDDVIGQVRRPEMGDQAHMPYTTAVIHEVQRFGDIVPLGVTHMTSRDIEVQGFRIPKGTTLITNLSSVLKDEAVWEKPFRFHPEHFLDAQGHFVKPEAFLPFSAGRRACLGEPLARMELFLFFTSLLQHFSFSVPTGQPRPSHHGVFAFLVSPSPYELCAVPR
Experiment: qHTS for inhibitors of CYP2D6 against the NCATS DSHEA and TCM libraries (AID 1919972); note: % is set by controls: 0 for no effect and ±100 for the full control effect
Details: CYP2D6 enzymatic inhibition, luminescence qHTS; series mostly up to 34.1 µM
Outline: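 qHTS, concentration–response format with most substances from 19.5 nM. CYP2D6 + pro-luciferin substrate, 15 min with compound, then 1x NADPH regen, 30–45 min RT dark. Glo detection 30 min, luminescence. Quinidine control.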

SMILES | outcome
O=C/C=C/c1ccccc1 | inactive
CNC(C)C(O)c1ccc(O)cc1 (centres undefined) | inactive
O=Cc1ccco1 | inactive

System: not listed separately
Experiment: KB-3-1 P-gp reporter qHTS against the NCATS DSHEA and TCM libraries (AID 1919975); note: 0% is about no effect
Details: KB-3-1 parental cells, CellTiter-Glo luminescence viability, 72 h; series mostly up to 26.1 µM
Outline: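 Parental KB-3-1 human cervical adenocarcinoma cells (500 cells/well, DMEM + 10% FBS) were treated with substances for ~72 h at 37C; viability was read by CellTiter-Glo luminescence.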

SMILES | outcome
O=C/C=C/c1ccccc1 | inactive
CNC(C)C(O)c1ccc(O)cc1 (centres undefined) | inactive
O=Cc1ccco1 | inactive

System: not listed separately
Experiment: KB-8-5-11 P-gp reporter qHTS against the NCATS DSHEA and TCM libraries (AID 1919977); note: 0% is about no effect
Details: KB-8-5-11 cells; series mostly up to 26.1 µM
Outline: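 P-gp-overexpressing KB-8-5-11 cells (500/well) were plated in colchicine-free DMEM with 10% FBS, attached ~4 h, then exposed to substance titrations for ~72 h at 37C. Viability was read by CellTiter-Glo luminescence.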

SMILES | outcome
O=C/C=C/c1ccccc1 | inactive
CNC(C)C(O)c1ccc(O)cc1 (centres undefined) | inactive
O=Cc1ccco1 | inactive

System: not listed separately
Experiment: qHTS Counterscreen for compound interference against the NCATS DSHEA and TCM libraries (AID 1919978); note: % of control where 0% means no effect
Details: firefly luciferase detection reagent interference, luminescence
Outline: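 D-luciferin (1 uM final) or 100 mM potassium phosphate buffer alone was preincubated 15 min at RT with compounds (19.5 nM to 39.8 uM final). Luciferin detection reagent was then added and luminescence read after 30 min at RT.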

SMILES | max response
O=C/C=C/c1ccccc1 | 1.86% (inactive)
CNC(C)C(O)c1ccc(O)cc1 (centres undefined) | -3.49% (inactive)
O=Cc1ccco1 | -3.87% (inactive)

System: not listed separately
Experiment: Dual reporter qHTS for agonist of Pregnane X Receptor (hPXR) against the NCATS DSHEA and TCM libraries: Fluorescence readout (AID 1920058); note: 0% is about no effect
Details: PXR dual reporter cells; series mostly up to 40 µM
Outline: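 In this qHTS counter-read, reporter-bearing HepG2 cells in charcoal-stripped serum received substances for approximately 24 h before viability was assessed fluorometrically with CellTiter-Fluor.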

SMILES | outcome
O=C/C=C/c1ccccc1 | inactive
CNC(C)C(O)c1ccc(O)cc1 (centres undefined) | inactive
O=Cc1ccco1 | inactive

System: not listed separately
Experiment: Dual reporter qHTS for antagonist of Pregnane X Receptor (hPXR) against the NCATS DSHEA and TCM libraries: Fluorescence Readout (AID 1920061); note: 0% is about no effect
Details: PXR dual reporter cells, antagonist mode; series mostly up to 40 µM
Outline: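 Antagonist mode: rifampicin 2 uM final co-added with compounds to hPXR-LucHepG2 cells for 24 h at 37C. Viability by CellTiter-Fluor, Ex/Em 405/540 nm, 1 h; reporter by ONE-Glo luminescence.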

SMILES | outcome
O=C/C=C/c1ccccc1 | inactive
CNC(C)C(O)c1ccc(O)cc1 (centres undefined) | inactive
O=Cc1ccco1 | inactive

Reference: PubChem BioAssay (NCATS)
